In PubChem BioAssay (NCI):
About 79,000 compounds went through this panel and 15% of them were active in at least one assay; those are over-represented in the sample as a whole. A number with no mark means an inactive call. The source made the active and inactive calls. Rule as the data show it: active = growth inhibition above about 70%; inactive = the rest.

Experiment: NCI Yeast Anticancer Drug Screen. Data for the mlh1 strain (AID 171);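 also: 0% = growth of vehicle-treated control cultures of the same strain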
Details: S. cerevisiae mlh1 strain growth inhibition, active compounds read high
Description: Growth inhibition of yeast strains with defined genetic alterations is measured as a screen for potential anti-cancer activity. Selected strains with alterations in DNA damage repair or cell cycle control were exposed to compounds and growth inhibition was measured relative to vehicle treated controls. The strain used in this assay is mlh1

SMILES	growth inhibition (at 1.2 µM)	growth inhibition (at 3.7 µM) [%]	growth inhibition (at 11.0 µM)	growth inhibition (at 33.0 µM)	growth inhibition (at 100.0 µM)
CC(=O)O[C@H]1C(=O)[C@@]2(C)[C@H]([C@H](OC(=O)c3ccccc3)[C@]3(O)C[C@H](OC(=O)[C@H](O)[C@@H](NC(=O)c4ccccc4)c4ccccc4)C(C)=C1C3(C)C)[C@]1(OC(C)=O)CO[C@@H]1C[C@@H]2O	-1%	-4	-3%	-4%	-6%
NNC(=S)Nc1cccc2ccccc12	-37%	-38	-29%	-13%	48%
COC(=O)c1oc([N+](=O)[O-])c(Cl)c1Cl	77% (active)	62	78% (active)	99% (active)	99% (active)
CCC(C)(c1ccc(O)c(C)c1)c1ccc(O)c(C)c1	-45%	-43	42%	91% (active)	98% (active)
CN(N=O)C(=O)N[C@@H](C=O)[C@@H](O)[C@H](O)[C@H](O)CO	-1%	-1	1%	0%	0%
CCCCCC#CCOC(=O)C(=[N+]=[N-])P(=O)(c1ccccc1)c1ccccc1	28%	23	26%	20%	97% (active)
CC(=O)CC(=O)/C=C/c1cccs1	-21%	-24	-1%	16%	88% (active)
CC(=O)N1C(=O)/C(=C\C(=O)c2ccc(Cl)cc2)c2ccccc21	-18%	2	31%	78% (active)	92% (active)
